Measured values published in PubChem BioAssay (Tox21).
Records with an inconclusive call do not appear. Entries that show only a call come without a potency. The source made the active and inactive calls. The call rests on the fitted dose curve; in most records, active means well fitted cell-killing curve with a large enough effect in the repeat runs; inconclusive means weak or mixed curves, or effect the other way; inactive means no such curve, though single readings can be large or run the other way.

Experiment: qHTS assay to identify small molecule agonists of the vitamin D receptor (VDR) signaling pathway - cell viability counter screen (AID 743224); further: nearly all actives have a fitted effect of over 50% in size
Settings: VDR-bla HEK293T viability, CellTiter-Glo luminescence, 16 h; series mostly up to 62.6 µM
Excerpt: U.S. Tox21 Program National Center for Advancing Translational Sciences [NCATS] NIH Chemical Genomics Center [NCGC] U.S. Environmental Protection Agency [EPA] National Institutes of Environmental Health Sciences [NIEHS] National Toxicology Program [NTP] U.S. Food and Drug Administration [FDA] Tox21 Assay Overview: The vitamin D receptor (VDR), a member of nuclear hormone receptor superfamily, plays a critical role in calcium homeostasis and bone metabolism. It is also involved in cell differentiation and growth, and thrombogenicity. […] The cytotoxicity of the Tox21 compound library against the VDR-bla cell line was tested in parallel by measuring the cell viability using CellTiter-Glo assay (Promega, Madison, WI) in the same wells.
Tox21 Assay Protocol Summary: VDR-bla cells were dispensed at 2,000 cells/6 uL/well into black wall/clear-bottom 1536-well plates using a Multidrop Combi (Thermo Fisher Scientific, Waltham, MA) dispenser. After the assay plates were incubated at a 37C and 5% CO2 for 4 h, 23 nL of compounds dissolved in DMSO, positive controls or DMSO only was transferred to the assay plate by a Pintool station (Kalypsys, San Diego, CA). The plates were incubated at 37C and 5% CO2 for 16 h. After 1 uL of LiveBLAzerTM B/G FRET substrate was added using a Bioraptr Flying Reagent Dispenser (FRD) workstation (Beckman Coulter, Indianapolis, IN, USA), the plates were incubated at room temperature for 2 h, and fluorescence intensity was measured by an Envision plate reader (PerkinElmer, Shelton, CT). For cell viability readout that measures cytotoxicity, 3 ul/well of CellTiter-Glo reagent was added into the assay plates using a FRD. After 30 min incubation at room temperature, the luminescence intensity in the plates was measured using a ViewLux (PerkinElmer) plate reader.

Row | SMILES | Potency
1 | CN1CCN(c2c(F)cc3c(=O)c(C(=O)O)cn4c3c2SCC4)CC1 | inactive
2 | O=C1N(c2ccccc2)c2ccccc2C1(Cc1ccncc1)Cc1ccncc1 | inactive
3 | CC1(C)O[C@@H]2C[C@H]3[C@@H]4CCC5=CC(=O)CC[C@]5(C)[C@@]4(F)[C@@H](O)C[C@]3(C)[C@]2(C(=O)CCl)O1 | inactive
4 | CCCCCCCCCCCCCCCCOP(=O)([O-])OCC[N+](C)(C)C | inactive
5 | O=c1[nH]cnc2c1ncn2[C@@H]1O[C@H](CO)[C@@H](O)[C@H]1O | inactive
6 | Cc1cc2c(s1)Nc1ccccc1N=C2N1CCN(C)CC1 | inactive
7 | CNCCC(Oc1ccccc1OC)c1ccccc1 (stereo not given) | inactive
8 | CCOc1ccccc1N | inactive
9 | COC(=O)N[C@H](C(=O)N[C@@H](Cc1ccccc1)[C@@H](O)CN(Cc1ccc(-c2ccccn2)cc1)NC(=O)[C@@H](NC(=O)OC)C(C)(C)C)C(C)(C)C | inactive
10 | NC/C=C/C(=O)O | inactive
11 | O=Cc1ccc(F)c(Br)c1 | inactive
12 | FC(F)(F)C(F)(F)C(F)(F)C(F)(F)C(F)(F)C(F)(F)C(F)(F)C(F)(F)Br | inactive
13 | CCCCc1ccc2nc(NC(=O)OC)[nH]c2c1 | inactive
14 | CN1C(=O)CC(c2ccccc2)C1=O (stereo not given) | inactive
15 | CCCCN1C[C@H](O)[C@@H](O)[C@H](O)[C@H]1CO | inactive
16 | CCc1cc(Cl)c(OC)c(C(=O)NC[C@@H]2CCCN2CC)c1O | inactive
17 | O=C1C=CC(=O)O1 | inactive
18 | C=Cc1ccccc1 | inactive
19 | CN(C)CCOc1ccccc1Cc1ccccc1 | inactive
20 | CN(C)Cc1ccccc1 | inactive

Row | SMILES | Potency
21 | CN(C)C(=O)NC1(c2ccccc2)CCN(CCC[C@]2(c3ccc(Cl)c(Cl)c3)CCCN(C(=O)c3ccccc3)C2)CC1 | inactive
22 | O=C1CCC(C2CCCCC2)CC1 | inactive
23 | OC[C@H]1O[C@@H](O[C@H]2[C@H](O)[C@@H](O)[C@H](O)O[C@@H]2CO)[C@H](O)[C@@H](O)[C@H]1O | inactive
24 | Oc1ccccc1C=NCc1ccccc1 | inactive
25 | CC(C)C(=O)OC/C=C/c1ccccc1 | inactive
26 | Cc1nc(-c2ccccn2)ncc1C(=O)Nn1cc(C)c2cc(F)ccc21 | inactive
27 | FC(F)(F)c1ccccc1 | inactive
28 | CCCNC(C)(C)COC(=O)c1ccccc1 | inactive
29 | CCCS(=O)c1ccc2nc(NC(=O)OC)[nH]c2c1 (stereo not given) | inactive
30 | NNS(=O)(=O)c1ccc(Oc2ccc(S(=O)(=O)NN)cc2)cc1 | inactive
31 | COC(=O)/C=C(/C)N | inactive
32 | O=C1CCCCC1C1CCCCC1 (stereo not given) | inactive
33 | COc1cc(C)ccc1C(C)C | inactive
34 | CCCCNCCCC | inactive
35 | CC1=C2[C@H](/C=C(\C)C(=O)O)CC[C@@H](C)[C@H]2CC1 | inactive
36 | CCOC(=O)C1CC(=O)C(=C(O)C2CC2)C(=O)C1 (stereo not given) | inactive
37 | OCC(CBr)(CBr)CBr | inactive
38 | CCCCCCCCOC(=O)CCCCCCCCC(=O)OCCCCCCCC | inactive
39 | CC(C)Nc1nc(N)nc(Cl)n1 | inactive
40 | N#CSCC(=O)O | inactive
